Activity calls are given as the source filed them.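 How the source made its calls: active means normalized viability below 100% at a tested concentration; inactive means the rest.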

A short description of one assay: ovarian cancer cell viability with rucaparib, profiling panel, oncology-focused library, rucaparib conditional (AID 1508598). To be noted: patient-derived ovarian cancer cells, CellTiter-Glo viability, 144 h; at 0.00122 µM; OCI-C5x cells; with rucaparib 10 µM; hits give low values; 100% = cells with rucaparib alone.
`C/C(=C\c1csc(C)n1)[C@H]1C[C@@H]2O[C@]2(C)CCC[C@H](C)[C@H](O)[C@@H](C)C(=O)C(C)(C)[C@H](O)CC(=O)O1`: the viability is 36.1% (active).
Still for that read-out and setting: the same measure for `C/C(=C\c1csc(C)n1)[C@H]1C[C@@H]2O[C@@H]2CCC[C@H](C)[C@H](O)[C@@H](C)C(=O)C(C)(C)[C@H](O)CC(=O)O1`: 41.4% (active).
Same read-out and setting: as for `CC(C)[C@@]12O[C@@H]1[C@@H]1O[C@]13[C@]1(O[C@@H]1C[C@@H]1C4=C(CC[C@@]13C)C(=O)OC4)[C@@H]2O`, the figure is 19.5% (active).

The assay is the same for the next values; noted with them: patient-derived ovarian cancer cells, CellTiter-Glo viability, 144 h; at 0.00122 µM; OCI-C5x cells; without rucaparib; hits give low values.
Turning to `C/C(=C\c1csc(C)n1)[C@H]1C[C@@H]2O[C@]2(C)CCC[C@H](C)[C@H](O)[C@@H](C)C(=O)C(C)(C)[C@H](O)CC(=O)O1`, the viability was 27.1% (active).
Same read-out and setting: the same measure for `C/C(=C\c1csc(C)n1)[C@H]1C[C@@H]2O[C@@H]2CCC[C@H](C)[C@H](O)[C@@H](C)C(=O)C(C)(C)[C@H](O)CC(=O)O1`: 28.8% (active); for `CC(C)[C@@]12O[C@@H]1[C@@H]1O[C@]13[C@]1(O[C@@H]1C[C@@H]1C4=C(CC[C@@]13C)C(=O)OC4)[C@@H]2O`: 15.4% (active).

Still in this assay, the particulars now being: patient-derived ovarian cancer cells, CellTiter-Glo viability, 144 h; at 0.00122 µM; OCI-P5x cells; with rucaparib 20 µM; hits give low values; 100% = cells with rucaparib alone.
`C/C(=C\c1csc(C)n1)[C@H]1C[C@@H]2O[C@]2(C)CCC[C@H](C)[C@H](O)[C@@H](C)C(=O)C(C)(C)[C@H](O)CC(=O)O1`: the viability is 48.9% (active).
Turning to `C/C(=C\c1csc(C)n1)[C@H]1C[C@@H]2O[C@@H]2CCC[C@H](C)[C@H](O)[C@@H](C)C(=O)C(C)(C)[C@H](O)CC(=O)O1`, the viability was 57.4% (active).
On to `CC(C)[C@@]12O[C@@H]1[C@@H]1O[C@]13[C@]1(O[C@@H]1C[C@@H]1C4=C(CC[C@@]13C)C(=O)OC4)[C@@H]2O`, for which the viability was 12.6% (active).

Still in this assay, the particulars now being: patient-derived ovarian cancer cells, CellTiter-Glo viability, 144 h; at 0.00122 µM; OCI-P5x cells; without rucaparib; hits give low values.
For the molecule `C/C(=C\c1csc(C)n1)[C@H]1C[C@@H]2O[C@]2(C)CCC[C@H](C)[C@H](O)[C@@H](C)C(=O)C(C)(C)[C@H](O)CC(=O)O1`, the viability is 17.2% (active).
In the case of `C/C(=C\c1csc(C)n1)[C@H]1C[C@@H]2O[C@@H]2CCC[C@H](C)[C@H](O)[C@@H](C)C(=O)C(C)(C)[C@H](O)CC(=O)O1`, the viability was 15.9% (active).
The same measure, in the same setting: the same measure for `CC(C)[C@@]12O[C@@H]1[C@@H]1O[C@]13[C@]1(O[C@@H]1C[C@@H]1C4=C(CC[C@@]13C)C(=O)OC4)[C@@H]2O`: 7.08% (active).

The assay is the same for the next values; noted with them: patient-derived ovarian cancer cells, CellTiter-Glo viability, 144 h; at 0.00488 µM; OCI-C5x cells; with rucaparib 10 µM; hits give low values; 100% = cells with rucaparib alone.
As to `C/C(=C\c1csc(C)n1)[C@H]1C[C@@H]2O[C@]2(C)CCC[C@H](C)[C@H](O)[C@@H](C)C(=O)C(C)(C)[C@H](O)CC(=O)O1`, the viability is 39.5% (active).
On the same count and under the same terms, the same measure for `C/C(=C\c1csc(C)n1)[C@H]1C[C@@H]2O[C@@H]2CCC[C@H](C)[C@H](O)[C@@H](C)C(=O)C(C)(C)[C@H](O)CC(=O)O1`: 27.2% (active).
On the same count and under the same terms, the same measure for `CC(C)[C@@]12O[C@@H]1[C@@H]1O[C@]13[C@]1(O[C@@H]1C[C@@H]1C4=C(CC[C@@]13C)C(=O)OC4)[C@@H]2O`: 8% (active).

The assay is the same for the next values; noted with them: patient-derived ovarian cancer cells, CellTiter-Glo viability, 144 h; at 0.00488 µM; OCI-C5x cells; without rucaparib; hits give low values.
Consider `C/C(=C\c1csc(C)n1)[C@H]1C[C@@H]2O[C@]2(C)CCC[C@H](C)[C@H](O)[C@@H](C)C(=O)C(C)(C)[C@H](O)CC(=O)O1`, for which the viability was 27.9% (active).
On the same count and under the same terms, as for `C/C(=C\c1csc(C)n1)[C@H]1C[C@@H]2O[C@@H]2CCC[C@H](C)[C@H](O)[C@@H](C)C(=O)C(C)(C)[C@H](O)CC(=O)O1`, the figure is 23.1% (active).
Same read-out and setting: as for `CC(C)[C@@]12O[C@@H]1[C@@H]1O[C@]13[C@]1(O[C@@H]1C[C@@H]1C4=C(CC[C@@]13C)C(=O)OC4)[C@@H]2O`, the figure is 7.6% (active).

The assay is the same for the next values; noted with them: patient-derived ovarian cancer cells, CellTiter-Glo viability, 144 h; at 0.00488 µM; OCI-P5x cells; with rucaparib 20 µM; hits give low values; 100% = cells with rucaparib alone.
Take `C/C(=C\c1csc(C)n1)[C@H]1C[C@@H]2O[C@]2(C)CCC[C@H](C)[C@H](O)[C@@H](C)C(=O)C(C)(C)[C@H](O)CC(=O)O1`: the viability was 48% (active).
Still for that read-out and setting: the same measure for `C/C(=C\c1csc(C)n1)[C@H]1C[C@@H]2O[C@@H]2CCC[C@H](C)[C@H](O)[C@@H](C)C(=O)C(C)(C)[C@H](O)CC(=O)O1`: 51% (active); for `CC(C)[C@@]12O[C@@H]1[C@@H]1O[C@]13[C@]1(O[C@@H]1C[C@@H]1C4=C(CC[C@@]13C)C(=O)OC4)[C@@H]2O`: 13.9% (active).

The same assay, now with this note: patient-derived ovarian cancer cells, CellTiter-Glo viability, 144 h; at 0.00488 µM; OCI-P5x cells; without rucaparib; hits give low values.
With `C/C(=C\c1csc(C)n1)[C@H]1C[C@@H]2O[C@]2(C)CCC[C@H](C)[C@H](O)[C@@H](C)C(=O)C(C)(C)[C@H](O)CC(=O)O1`, the viability is 17.6% (active).
The same measure, in the same setting: as for `C/C(=C\c1csc(C)n1)[C@H]1C[C@@H]2O[C@@H]2CCC[C@H](C)[C@H](O)[C@@H](C)C(=O)C(C)(C)[C@H](O)CC(=O)O1`, the figure is 16.8% (active); as for `CC(C)[C@@]12O[C@@H]1[C@@H]1O[C@]13[C@]1(O[C@@H]1C[C@@H]1C4=C(CC[C@@]13C)C(=O)OC4)[C@@H]2O`, 8.9% (active).

Still in this assay, the particulars now being: patient-derived ovarian cancer cells, CellTiter-Glo viability, 144 h; at 0.0195 µM; OCI-C5x cells; with rucaparib 10 µM; hits give low values; 100% = cells with rucaparib alone.
On to `C/C(=C\c1csc(C)n1)[C@H]1C[C@@H]2O[C@]2(C)CCC[C@H](C)[C@H](O)[C@@H](C)C(=O)C(C)(C)[C@H](O)CC(=O)O1`, for which the viability is 34.8% (active).
Still for that read-out and setting: as for `C/C(=C\c1csc(C)n1)[C@H]1C[C@@H]2O[C@@H]2CCC[C@H](C)[C@H](O)[C@@H](C)C(=O)C(C)(C)[C@H](O)CC(=O)O1`, the figure is 29.1% (active); as for `CC(C)[C@@]12O[C@@H]1[C@@H]1O[C@]13[C@]1(O[C@@H]1C[C@@H]1C4=C(CC[C@@]13C)C(=O)OC4)[C@@H]2O`, 10.1% (active).

The term viability denotes the share of living cells, or the viability signal relative to a control.
